Assay results published in PubChem BioAssay (Tox21).
Records with an inconclusive call do not appear. Activity calls are given as the source filed them. Unless noted, calls follow the shape of the full dose curve.

Experiments:
[1] = Nuclear factor erythroid 2-related factor 2/antioxidant responsive element (Nrf2/ARE) small molecule agonists: qHTS cell viability counter screen in human keratinocytes (AID 1919968; active = well fitted curve in the direction sought with a large enough effect in the repeat runs; an effect the other way counts as inactive or inconclusive; also: nearly all actives have a fitted effect of over 55% in size; also: potency is read from the fitted curve at half-maximal effect)
Outline: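 Measured as CellTiter-Fluor fluorescence, this readout tracks cytotoxicity in the same wells as the ARE-luciferase screen. HaCaT reporter cells (1,500/well) received compounds after a 5 h pre-incubation and were exposed for 23 h.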

[2] = Nuclear factor erythroid 2-related factor 2/antioxidant responsive element (Nrf2/ARE) small molecule agonists: luciferase reporter gene qHTS assay in human keratinocytes (AID 1919969); also: nearly all actives have a fitted effect of over 35% in size; also: potency is read from the fitted curve at half-maximal effect
[3] = target: Gonadotropin-releasing hormone receptor (Homo sapiens) (UniProt P30968); assay: Human gonadotropin-releasing hormone receptor (GnRHR) small molecule agonists, calcium flux assay in GnRHR-HEK293 cells (AID 1920063); also: nearly all actives have a fitted effect of over 35% in size
Outline: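 Fluorescence kinetics (480 nm excitation, 540 nm emission; 3 min, 1 s steps) report calcium mobilisation in human GnRHR-HEK293 cells in agonist mode. Dye incubation: 1 h, 37 C.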

[4] = target: KiSS-1 receptor (Homo sapiens) (UniProt Q969F8); assay: Human kisspeptin (KISS1R) small molecule agonists, calcium flux assay in KISS1R-HEK293 cells (AID 1920064; active = well fitted curve in the direction sought with a large enough effect in the repeat runs; an effect the other way counts as inactive or inconclusive)
Outline: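 Measures KISS1R agonism through calcium-sensitive dye fluorescence in stably transfected HEK293 cells, read for 3 min after pin-tool compound delivery; 15-point titrations in triplicate.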

[5] = G protein-coupled receptor (GPCR) small molecule agonists, calcium flux assay: HEK293 wild type cell line counter screen (AID 1920065)
Outline: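 Readout: fluorescence at 480 nm excitation/540 nm emission, sampled at 1 s intervals for 3 min. Cells had been cultured 18 h, then dye-loaded 1 h at 37 C before compound or ATP addition.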

[6] = p53 small molecule agonists, cell-based qHTS assay with rat liver microsomes (AID 1963578)
Outline: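 Agonist mode in p53RE-bla reporter cells, with compounds co-incubated 16 h at 37 C alongside 0.5 mg/mL rat liver microsomes and 0.5 mg/mL NADPH (final), followed by a 2 h LiveBLAzer detection step.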

[7] = p53 small molecule agonists, cell-based qHTS assay with human liver microsomes: qHTS cell viability counter screen (AID 1963579); also: nearly all actives have a fitted effect of over 45% in size
Outline: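 Metabolically activated exposure: compounds, human liver microsomes and NADPH (0.5 mg/mL final apiece) were added to p53RE-bla cells seeded 5 h earlier, left 16 h at 37 C, and then assessed for viability by CellTiter-Glo luminescence.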

[8] = p53 small molecule agonists, cell-based qHTS assay with rat liver microsomes: qHTS cell viability counter screen (AID 1963580); also: nearly all actives have a fitted effect of over 45% in size; also: potency is read from the fitted curve at half-maximal effect
Outline: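 HCT-116 p53RE-bla, 4,000 cells/well, 5 h pre-incubation; cpd + rat liver microsomes 0.5 mg/mL + NADPH 0.5 mg/mL (final); 16 h, 37 C; CellTiter-Glo, 30 min RT; luminescence.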

[9] = p53 small molecule agonists, cell-based qHTS assay (AID 1963582; active = well fitted activation curve with a large enough effect in the signal ratio in the repeat runs, not every such curve was filed as active; the % refers to the signal ratio)
Outline: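 Compounds are pin-transferred in DMSO onto p53RE-bla cells and incubated 16 h at 37 C. The B/G FRET beta-lactamase substrate is then applied for 2 h at RT and fluorescence recorded.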

[10] = target: 5-hydroxytryptamine receptor 2A (Homo sapiens) (UniProt P28223); assay: 5-hydroxytryptamine receptor 2A (HTR2A) small molecule antagonists, cell-based qHTS assay (AID 1963586); also: nearly all actives have a fitted effect of over 45% in size; also: potency is read from the fitted curve at half-maximal effect
Outline: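 Antagonist-mode intracellular calcium assay: DOI (4 nM) added after 5 min compound pre-incubation at room temperature to dye-loaded HTR2A-CHO cells. Fluorescence followed for 3 min, sampled every second.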

[11] = target: 5-hydroxytryptamine receptor 2A (Homo sapiens) (UniProt P28223); assay: 5-hydroxytryptamine receptor 2A (HTR2A) small molecule agonists, cell-based qHTS assay (AID 1963587); also: nearly all actives have a fitted effect of over 30% in size; also: potency is read from the fitted curve at half-maximal effect
Outline: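 Kinetic calcium-flux fluorescence (2 min, 1 sec intervals) after compound addition in agonist mode. HTR2A-CHO cells were cultured 18 h, then dye-loaded 1 h at 37 C.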

[12] = target: Muscarinic acetylcholine receptor M1 (Homo sapiens) (UniProt P11229); assay: Cholinergic receptor muscarinic 1 (CHRM1) small molecule antagonists, cell-based qHTS assay (AID 1963588); also: nearly all actives have a fitted effect of over 40% in size; also: potency is read from the fitted curve at half-maximal effect
Outline: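 CHRM1-CHO calcium-flux assay, antagonist mode. Cells were seeded 18 h, dye-loaded 1 h at 37 C and given compound for 5 min at RT, then acetylcholine was added at 50nM. FDSS fluorescence was read 3 min; 15 concentrations, three runs.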

[13] = target: Muscarinic acetylcholine receptor M1 (Homo sapiens) (UniProt P11229); assay: Cholinergic receptor muscarinic 1 (CHRM1) small molecule agonists, cell-based qHTS assay (AID 1963589); also: nearly all actives have a fitted effect of over 35% in size
Outline: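 Each compound was tested at 15 concentrations across three independent runs on dye-loaded CHO cells stably expressing human CHRM1, reading intracellular calcium fluorescence kinetically at 1 sec intervals.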

[14] = cAMP Responsive Elements (CRE) small molecule agonists, cell-based qHTS assay (AID 1963590)
Outline: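 Cell line: CRE-bla HEK 293T; medium DMEM/10% dialyzed FBS/0.1 mM NEAA/1 mM pyruvate/25 mM HEPES; 3 h compound exposure; beta-lactamase FRET readout after 2 h substrate loading at RT.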

[15] = cAMP Responsive Elements (CRE) small molecule antagonists, cell-based qHTS assay (AID 1963591; active = well fitted inhibition curve with a large enough effect in the signal ratio in the repeat runs, not every such curve was filed as active; the % refers to the signal ratio)
Outline: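 Inhibition of NKH477-driven (0.25 uM final) CRE-beta-lactamase signal in HEK293T cells, 3 h compound exposure at 37 °C, detected by FRET substrate fluorescence.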

[16] = target: Beta-2 adrenergic receptor (Homo sapiens) (UniProt P07550); assay: Adrenergic beta2 receptor (ADRB2) small molecule antagonists, cell-based qHTS assay (AID 1963592); also: series mostly up to about 92 µM; nearly all actives have a fitted effect of over 50% in size
Outline: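 Cells (CHO, stable ADRB2 overexpression) incubated 18-20hr at 37C; compounds added from DMSO; agonist mix (1nM isoproterenol, 100uM IBMX, 25uM Ro-20-1724) added; 0.5hr RT; d2-cAMP and anti-cAMP-cryptate added; 1hr RT; 665/615 nm read.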

[17] = target: D(2) dopamine receptor (Homo sapiens) (UniProt P14416); assay: Dopamine D2 receptor (DRD2) small molecule agonists, cell-based qHTS assay (AID 1963594); also: nearly all actives have a fitted effect of over 35% in size
Outline: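 cAMP accumulation in DRD2-HEK293 cells measured by HTRF after 1 h detection; compounds added 10 min before NKH477 (200nM […]) forskolin-analogue stimulation, 30 min at room temperature, with Ro20-1724 present at 0.1 mM final.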

[18] = target: D(2) dopamine receptor (Homo sapiens) (UniProt P14416); assay: Dopamine D2 receptor (DRD2) small molecule antagonists, cell-based qHTS assay (AID 1963595; active = well fitted inhibition curve with a large enough effect in the signal ratio in the repeat runs, with a control signal flat; the % refers to the signal ratio; also: potency is read from the fitted curve at half-maximal effect)
Outline: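 HTRF cAMP read-out at 665 and 620 nm emission (340 nm excitation). Antagonist mode: compounds were tested against 12 nM quinpirole in DRD2-HEK293 cells, with 200 nM NKH477 raising cAMP and 0.1 mM Ro20-1724 blocking its breakdown.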

[19] = target: Beta-2 adrenergic receptor (Homo sapiens) (UniProt P07550); assay: Adrenergic beta2 receptor (ADRB2) small molecule agonists, cell-based qHTS assay (AID 1963593);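 also: CHO cells stably overexpressing human ADRB2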
Outline: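 CHO cells stably over-expressing ADRB2 were plated overnight at 37C, then dosed with compounds plus a stimulation mix containing 100uM IBMX and 25uM Ro-20-1724 for 0.5hr at room temperature. cAMP was measured by HTRF competition, 1hr.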

[20] = p53 small molecule agonists, cell-based qHTS assay: qHTS cell viability counter screen (AID 1963581); also: nearly all actives have a fitted effect of over 45% in size; also: potency is read from the fitted curve at half-maximal effect
Outline: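 In the same plates used for the p53 bla reporter, HCT-116 cells given compounds for 16 h at 37 C received CellTiter-Glo; luminescence was recorded 30 min later at room temperature.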

Measured: Potency

5-hydroxytryptamine receptor 2A (Homo sapiens), sequence (P28223 whole entry, looked up): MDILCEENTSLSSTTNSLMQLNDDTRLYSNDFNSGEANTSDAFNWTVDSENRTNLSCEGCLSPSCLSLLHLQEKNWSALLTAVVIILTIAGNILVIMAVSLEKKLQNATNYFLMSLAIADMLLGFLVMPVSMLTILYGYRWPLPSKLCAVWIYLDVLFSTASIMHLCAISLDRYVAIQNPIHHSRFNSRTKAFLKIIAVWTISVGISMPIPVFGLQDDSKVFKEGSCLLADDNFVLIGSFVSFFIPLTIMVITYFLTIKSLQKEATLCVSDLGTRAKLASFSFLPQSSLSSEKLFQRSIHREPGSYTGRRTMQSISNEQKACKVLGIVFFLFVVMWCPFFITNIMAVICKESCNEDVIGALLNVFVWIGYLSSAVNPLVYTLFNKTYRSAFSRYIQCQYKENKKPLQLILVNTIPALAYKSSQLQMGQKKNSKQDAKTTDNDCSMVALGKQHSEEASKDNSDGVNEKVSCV
Gonadotropin-releasing hormone receptor (Homo sapiens), sequence (P30968 whole entry, looked up): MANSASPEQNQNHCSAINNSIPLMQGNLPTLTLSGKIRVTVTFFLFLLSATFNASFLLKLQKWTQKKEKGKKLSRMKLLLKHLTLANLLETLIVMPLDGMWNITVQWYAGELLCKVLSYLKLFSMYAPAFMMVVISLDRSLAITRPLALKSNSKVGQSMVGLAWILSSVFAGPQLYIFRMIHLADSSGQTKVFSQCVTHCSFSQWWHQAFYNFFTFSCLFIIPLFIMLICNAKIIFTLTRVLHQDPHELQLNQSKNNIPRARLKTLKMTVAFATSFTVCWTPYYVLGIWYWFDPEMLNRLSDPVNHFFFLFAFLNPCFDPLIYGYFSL
Muscarinic acetylcholine receptor M1 (Homo sapiens), sequence (P11229 whole entry, looked up): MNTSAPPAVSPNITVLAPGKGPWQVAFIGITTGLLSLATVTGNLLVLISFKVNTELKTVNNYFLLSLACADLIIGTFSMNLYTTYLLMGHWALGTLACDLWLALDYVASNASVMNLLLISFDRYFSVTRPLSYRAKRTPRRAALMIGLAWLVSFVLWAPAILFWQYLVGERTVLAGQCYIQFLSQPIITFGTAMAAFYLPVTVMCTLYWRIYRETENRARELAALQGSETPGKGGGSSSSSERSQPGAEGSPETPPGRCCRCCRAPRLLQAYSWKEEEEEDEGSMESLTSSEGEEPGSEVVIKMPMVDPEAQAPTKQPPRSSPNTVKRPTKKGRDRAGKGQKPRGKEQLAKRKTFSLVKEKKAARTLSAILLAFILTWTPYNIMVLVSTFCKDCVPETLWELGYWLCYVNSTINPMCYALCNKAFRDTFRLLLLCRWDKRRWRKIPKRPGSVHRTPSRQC
D(2) dopamine receptor (Homo sapiens), sequence (P14416 whole entry, looked up): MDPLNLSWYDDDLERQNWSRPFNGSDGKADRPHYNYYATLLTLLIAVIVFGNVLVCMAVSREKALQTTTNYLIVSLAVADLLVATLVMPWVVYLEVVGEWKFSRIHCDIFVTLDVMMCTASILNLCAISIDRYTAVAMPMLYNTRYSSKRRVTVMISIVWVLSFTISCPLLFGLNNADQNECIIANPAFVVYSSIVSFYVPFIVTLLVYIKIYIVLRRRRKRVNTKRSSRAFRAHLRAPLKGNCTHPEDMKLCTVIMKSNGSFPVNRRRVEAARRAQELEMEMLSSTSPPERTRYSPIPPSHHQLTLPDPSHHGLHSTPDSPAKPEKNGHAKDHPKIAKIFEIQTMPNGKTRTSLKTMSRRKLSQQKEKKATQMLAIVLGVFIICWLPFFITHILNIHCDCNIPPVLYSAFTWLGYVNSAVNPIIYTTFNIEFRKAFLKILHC
Beta-2 adrenergic receptor (Homo sapiens), sequence (P07550 whole entry, looked up): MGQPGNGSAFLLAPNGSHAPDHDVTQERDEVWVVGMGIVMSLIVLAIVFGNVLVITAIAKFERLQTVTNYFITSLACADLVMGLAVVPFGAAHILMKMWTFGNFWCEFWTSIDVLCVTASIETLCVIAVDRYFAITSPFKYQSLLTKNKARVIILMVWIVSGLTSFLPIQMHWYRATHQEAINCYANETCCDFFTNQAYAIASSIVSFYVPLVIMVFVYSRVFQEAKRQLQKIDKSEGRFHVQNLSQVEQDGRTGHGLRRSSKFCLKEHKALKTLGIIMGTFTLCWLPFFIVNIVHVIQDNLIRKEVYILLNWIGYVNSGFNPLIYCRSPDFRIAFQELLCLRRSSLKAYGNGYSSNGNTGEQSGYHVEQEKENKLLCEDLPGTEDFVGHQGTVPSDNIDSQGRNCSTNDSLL
KiSS-1 receptor (Homo sapiens), sequence (Q969F8 whole entry, looked up): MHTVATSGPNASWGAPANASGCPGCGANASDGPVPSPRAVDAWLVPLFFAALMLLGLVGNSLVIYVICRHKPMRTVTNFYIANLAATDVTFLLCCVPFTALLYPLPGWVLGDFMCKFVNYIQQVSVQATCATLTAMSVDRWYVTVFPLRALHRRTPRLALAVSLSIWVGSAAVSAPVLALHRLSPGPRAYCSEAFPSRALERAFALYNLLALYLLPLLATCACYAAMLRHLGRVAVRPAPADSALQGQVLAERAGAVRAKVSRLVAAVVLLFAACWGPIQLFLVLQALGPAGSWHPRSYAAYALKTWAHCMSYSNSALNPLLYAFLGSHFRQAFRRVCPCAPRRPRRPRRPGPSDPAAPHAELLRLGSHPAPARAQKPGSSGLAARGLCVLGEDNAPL

CC(CCc1ccccc1)NC(C)C(O)c1ccc(O)cc1 (centres undefined)
active: [18] 16.8 µM
not listed: [19] | [20]
inactive: all other assays above

FC(F)OC(F)(F)C(F)Cl (centres undefined)
not listed: [12] | [13] | [15] | [20]
inactive: all other assays above

CON(C)C(=O)Nc1ccc(Br)cc1
not listed: [8] | [9] | [19]
inactive: all other assays above

CNC(=O)Oc1cc(C)c(SC)c(C)c1
not listed: [6] | [10] | [19]
inactive: all other assays above

Oc1ccc2c3c1O[C@H]1[C@@H](O)C=C[C@H]4[C@@H](C2)NCC[C@@]341
not listed: [7] | [9] | [11] | [14]
inactive: all other assays above

O=C(CCl)NCO
not listed: [7] | [8] | [19]
inactive: all other assays above

COc1cc(CC(C)N)cc(OC)c1OC (centres undefined)
active: [10] 0.228 µM | [11] 0.265 µM
not listed: [8] | [14] | [16] | [17] | [19]
inactive: all other assays above

CNC(=O)Oc1cc(C)cc(C(C)C)c1
not listed: [6] | [19]
inactive: all other assays above

O=[N+]([O-])c1c(Cl)c(Cl)cc(Cl)c1Cl
active: [1] 43.3 µM | [2] 9.69 µM | [8] 36.3 µM | [12] 11.2 µM
inactive: [3] | [4] | [5] | [6] | [7] | [20] | [11] | [15] | [16]

Clc1ccc(C2(Cn3cncn3)CC(Br)CO2)c(Cl)c1 (centres undefined)
not listed: [10] | [11] | [14] | [18]
inactive: all other assays above

O=S(=O)(O)C(F)(F)C(F)(F)C(F)(F)C(F)(F)F
inactive: [1] | [3] | [4] | [5] | [6] | [10] | [11] | [12] | [16] | [18]
active: [2] 72.7 µM

CS(=O)(=O)c1ccc(C(=O)C2C(=O)CCCC2=O)c([N+](=O)[O-])c1
not listed: [8] | [9] | [12] | [13] | [14] | [15] | [17] | [19]
inactive: all other assays above

Cc1nnc(-c2ccccc2)c(=O)n1N
not listed: [8] | [14] | [19]
inactive: all other assays above

COP(=S)(OC)Oc1ccc(S(N)(=O)=O)cc1
not listed: [6] | [10] | [19]
inactive: all other assays above

COP(=S)(OC)Oc1ccc([N+](=O)[O-])c(C)c1
active: [20] 0.363 µM
not listed: [6] | [12] | [16] | [17]
inactive: all other assays above

O=CCCl
not listed: [7] | [10] | [15]
inactive: all other assays above

CCS(=O)(=O)CCSP(=O)(OC)OC
active: [2] 61.1 µM
not listed: [6] | [12] | [13] | [15]
inactive: all other assays above
